Experimental data taken from ChEMBL document CHEMBL3988442, “University of Dundee, Small-Polar-MMV Screening Library” (2021).
The whole screen tested about 38,000 compounds, of which about 1,200 (3.2%) showed an effect of 50% or more. The median lay at about -58%. The entries come from a sample that favours strong results as a whole.

System: Plasmodium falciparum
Assay: Calibr Malaria Delayed Death Assay SOP
Format: functional, organism-based
Parameters: scale not given: in the data most compounds retested in dose-response had high values
Conditions: concentration 4.99e-06 (unit not given; other assays of the set use mol/L)

Compound	Percent Effect [%]
O=C(NC1CC1)N1CCn2c(Cn3cccn3)cnc2C1.O=C(O)C(F)(F)F	-67.84
COCCCn1ccc(NC(=O)NCCCn2ccnc2)n1	-63.56
Cc1cc(N(C)CCN(C)C2CCCC2)n2nc(C)cc2n1	53.42
Cc1cnc(C(=O)N(CCN(C)C)Cc2ccc(Cl)cc2)cn1	-38.51
CCCNC(=O)CNc1ccccc1OCCC(=O)OC	-87.74
Cc1ccc(CNC(c2cccc(F)c2)c2nccn2C)o1.Cl (configuration not stated)	35.29
COc1cccc(CC(=O)N2CC[C@@H]3CN(C)S(=O)(=O)[C@@H]3CC2)c1	-25.41
CN(C)[C@@H]1CCN(S(=O)(=O)c2cn(C)cn2)[C@H]1Cc1cccnc1.O=C(O)C(F)(F)F.O=C(O)C(F)(F)F.O=C(O)C(F)(F)F	-62.43
CCN(CC)C[C@H]1CN2CC[C@H]1C[C@@H]2CNC(=O)c1ccco1	-99.74
CC(C)Nc1ccnc(N2Cc3cnc(C(C)(C)C)nc3C2)n1	49.86
Cc1nnn2c1COC(CNC(=O)c1cccn1C)C2 (configuration not stated)	-28
Cc1nc(C(C)C)sc1C(=O)NCCSc1nccn1C	-107.8
Cn1cc(N2CCC3(CCCN(C(=O)c4ccnn4C)C3)C2=O)cn1 (configuration not stated)	-100.5
Cc1ccc(C(F)(F)F)cc1NC(=O)C1CCCN1 (configuration not stated)	-141.5
Cc1cc(C)cc(CN2CCN(Cc3cc(C#N)n(C)c3)CC2=O)c1	14.32
CCn1cc(NS(=O)(=O)c2ccc(Br)s2)c(C(=O)NCC(C)C)n1	-19.45
CN(C)CCN1CCN(Cc2ccco2)Cc2cccnc21.O=C(O)C(F)(F)F.O=C(O)C(F)(F)F.O=C(O)C(F)(F)F	11.84
CCN(CC1CCCN(CCc2cccc(OC)c2)C1)C(=O)CN(C)C (configuration not stated)	83.05
CCC(c1ccc(F)cc1)N1CCn2c(CO)nnc2C1 (configuration not stated)	-61.64
CSCc1cc(F)ccc1CNCc1cccc(O)c1	72.86
CC(C)c1nccc(-c2nccn2CCS(C)(=O)=O)n1	-2.25
Cc1cc(NC(=O)Cc2ccc3c(c2)OCO3)n(C)n1	-77.02
CC(=O)c1c(O)n(C)c2ccccc12	-129.1

Compound	Percent Effect [%]
CSCCCN1CCN(c2ccc(Cl)cn2)CC1	28.74
Cc1cc(NC(=O)NC2CCN(C(C)C)CC2)c2ncccc2c1	79.09
CO[C@H]1CCN(c2nnc(C)s2)C[C@@H]1Cc1ccccc1.O=C(O)C(F)(F)F	-43.17
CS(=O)(=O)CCCNc1cccc(COC2CCCCC2)c1	-119.3
CCN(CC)C(=O)N1CCN(Cc2cnc(C)nc2)[C@H]2CS(=O)(=O)C[C@H]21	-158.8
CN1CCC(N(C)C[C@H]2CC[C@@H](Cc3cccc(O)c3)O2)CC1	56.23
O=C(O)C(F)(F)F.c1cnc(N2C[C@@H]3COC[C@]3(COCC3CCCC3)C2)nc1	-62.66
Cc1nc[nH]c1CN1CCN(C(=O)C2CC2)[C@H]2CS(=O)(=O)C[C@H]21	-108.2
CCCN(Cc1ccccn1)Cc1ccccc1OC	-102.5
COCCn1ccnc1CN1CCc2[nH]cnc2C1c1cccc(O)c1 (configuration not stated)	-80.26
Cc1cc(C)c(N(CC(O)CNCc2ccco2)S(C)(=O)=O)c(C)c1.O=C(O)c1ccccc1 (configuration not stated)	59.67
CC(=O)N1CCC2(CC1)C(=O)N(c1cccnc1)c1ccc(F)cc12	-45.42
Cc1cc(Cl)cc(C)c1CNC1CCN(CC(=O)N(C)C)CC1	52.71
Cc1ccc(-c2nc(CN3CCCC3Cn3cncn3)co2)cc1 (configuration not stated)	-9.69
CN(C)CCN(C)S(=O)(=O)Cc1ccc(Br)cc1	62.66
CC(=O)c1c(O)n(C)c2ccc(F)cc12	-135.9
Cc1ccc(-c2cnc3n2CCN(C)C32CCN(CC3CC3)CC2)cc1.O=C(O)C(F)(F)F.O=C(O)C(F)(F)F.O=C(O)C(F)(F)F	38.95
CCS(=O)(=O)CC(=O)NCC1(c2c(F)cccc2F)CCCC1	-98.46
CN(C)[C@@H]1CCN(c2ncccn2)[C@H]1Cc1cccnc1.O=C(O)C(F)(F)F.O=C(O)C(F)(F)F	10.59
N#CCCN(Cc1cccnc1)C(=O)c1ccn(-c2ccccc2)n1	-29.34
Cn1cc(CN2C[C@@H]3COC[C@]3(COCC3CC3)C2)cn1.O=C(O)C(F)(F)F	-16.85
CNCc1cc(F)ccc1Oc1ccc(F)cc1	15.63
O=C(Nc1cccnc1)N(Cc1ccccc1)C1CC1	-66.01

Compound	Percent Effect [%]
Cc1ccnc(NC(=O)c2cccc(OCc3nnnn3C)c2)c1	-241.7
O=c1[nH]c(NC2CCCC2)nc2nccc(-c3cccs3)c12	55.34
O=C(NCCCn1cccn1)C1(c2cccc(Cl)c2)CC1	-36.51
COC[C@@H]1CC[C@H]2[C@H](CCN2S(=O)(=O)c2cccc(F)c2)O1	-8.99
CNS(=O)(=O)c1cccc(C(C)NCc2ccc(F)c(F)c2)c1 (configuration not stated)	8.659
Cc1nn(C)c(C)c1CN1CCNCC1	-151.9
OC1CCN(Cc2ccc(CNc3ncc(Cl)cc3F)cc2)CC1	26.38
O=C(O)C(F)(F)F.c1ccc(NC[C@@H]2CCC[C@@H]3CN(Cc4cccnc4)C[C@@H]32)nc1	75.01
Cc1ccc2c(n1)N(CC(C)C)CCN(S(C)(=O)=O)C2.O=C(O)C(F)(F)F	-91.42
Cc1ccc(N(C)CC(O)COCc2ccccc2)c(C)c1 (configuration not stated)	-54.55
COCCN(CCOC)Cc1c(C)nc2ccccc2c1O	-60.42
COC(=O)C(C)(C)NC(=O)c1cnc(Cc2ccc(F)cc2)s1	74.7
N#Cc1c[nH]nc1NCc1ccc2c(c1)OCO2	-94.84
COc1c(CNC2(c3ccc(Cl)cc3)CCC2)c(C)nn1C	58.68
CNC(=O)CC1CC2(CCNCC2)c2cc(F)ccc21 (configuration not stated)	-118.7
O=C(c1cnn2c1OCCC2)N1CCN(C(=O)C2CCCO2)CC1 (configuration not stated)	-54.26
Cc1cccc(OCC(O)CNCc2c(C)nn(C)c2N(C)C)c1 (configuration not stated)	22.52
COc1cc(C(=O)N(Cc2ccco2)C2CC2)cc(OC)c1OC	-36.86
O=C(Cc1ccccc1)N1CCC2(CC1)COCCN2CC1CC1.O=C(O)C(F)(F)F	-81.37
Cc1ccc(N2CCC3(CCC(=O)N3Cc3ccncc3)CC2)nn1.O=C(O)C(F)(F)F	-132.1
CCc1cnc(N)nc1N1CCCC2(CCOCC2)C1	-153.3
